FUS suppressor – FUS proteinopathy suppression in yeast; Potency, µM (top dose mostly 76.6 µM), hits mostly activators; AID 1347120; hit rate 0.24% among 390,000; S. cerevisiae FUS-expressing, growth rescue, OD600, 24 h; also: nearly all actives have a fitted effect of over 55% in size
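Yeast expressing FUS under galactose induction, OD 0.005 in 2% galactose medium; compounds in a dilution series, 24 h at 30C. Growth rescue by absorbance at 600 nm; CP55940 positive control, DMSO negative.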
PTHR1 agonist – PTHR1 (human) receptor agonism; HEK293 GP2 PTHR1 cells, GloSensor cAMP luminescence, 1 h; AID 743266; Potency, µM (top dose mostly 115 µM), usual class: activators; hit rate 0.075% among 410,000; Q03431; also: nearly all actives have a fitted effect of over 55% in size
Target sequence (Q03431 whole entry, looked up): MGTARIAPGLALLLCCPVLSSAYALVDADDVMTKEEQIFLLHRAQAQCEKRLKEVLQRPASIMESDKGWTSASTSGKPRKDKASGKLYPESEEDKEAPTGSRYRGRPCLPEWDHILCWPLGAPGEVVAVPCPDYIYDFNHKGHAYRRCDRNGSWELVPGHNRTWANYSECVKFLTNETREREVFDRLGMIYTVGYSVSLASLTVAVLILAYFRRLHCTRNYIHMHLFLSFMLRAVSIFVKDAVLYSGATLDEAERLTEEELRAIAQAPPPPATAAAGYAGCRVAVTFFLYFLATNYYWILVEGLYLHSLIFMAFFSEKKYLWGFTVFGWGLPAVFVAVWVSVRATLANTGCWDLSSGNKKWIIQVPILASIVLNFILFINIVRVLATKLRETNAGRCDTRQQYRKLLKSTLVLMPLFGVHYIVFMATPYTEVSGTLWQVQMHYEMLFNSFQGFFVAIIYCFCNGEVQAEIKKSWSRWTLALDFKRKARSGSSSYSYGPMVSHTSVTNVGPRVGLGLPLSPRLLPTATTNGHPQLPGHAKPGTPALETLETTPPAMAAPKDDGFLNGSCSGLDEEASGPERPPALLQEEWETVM
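HEK-293-derived GP2 cells expressing PTHR1 and a GloSensor cAMP reporter, 3,000/well, plated overnight, given luciferin plus IBMX (each 0.5 mM as added) for 1 h at 37 °C, then compound for 1 h at 37 °C. Luminescence was read after 15 min at room temperature.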
LDHA block – LDHA (human) enzyme inhibition; activity change, % (values are at about 110 or 230 µM); hit rate 0.15% among 480,000; purified LDHA, NADH/diaphorase-resazurin fluorescence; active compounds read low; P00338; in the data active = activity change below about -30%; inconclusive = mostly about -25% to -30%
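Human LDH5 at 2 nM final in Tris HCl pH 7.4 with 0.06 mM NADH and 0.2 mM pyruvate, reacted 5 minutes at room temperature. Remaining NADH coupled via diaphorase/resazurin; resorufin fluorescence read at 0 and 20 minutes, normalized to enzyme-free and DMSO wells.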
TDP-43 yeast inh – inhibitors of TDP-43 toxicity in yeast. Potency, µM (highest dose often 46.1 µM), hits mostly activators. TDP-43 expressing yeast growth rescue, BacTiter-Glo, 24 h. AID 652104. hit rate 1.8% among 410,000; also: nearly all actives have a fitted effect of over 50% in size
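Luminescence from BacTiter-Glo reports growth of TDP-43-expressing yeast after 24 hr at 30 deg C with compound. Cells were raffinose-pregrown to mid-log, then seeded in galactose medium at OD600=0.02.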
Abeta yeast res – compounds reversing amyloid beta toxicity in yeast; yeast expressing A-beta42, growth rescue, OD600, 48 h; response scale: 0% DMSO, 100% iron-clioquinol control; Potency, µM (doses to about 46.1 µM), actives largely listed as activators; hit rate 0.063% among 410,000; also: nearly all actives have a fitted effect of over 55% in size
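Yeast growth medium received pinned compounds, then yeast cells expressing toxic A-beta were added; plates incubated at 30 C for 48 hr. Growth read as absorbance at 600 nm, normalized to DMSO and equimolar FeCl3 plus clioquinol controls.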
aSyn rescue – inhibitors of alpha-synuclein toxicity in yeast | Yeast expressing alpha-synuclein, growth rescue, BacTiter-Glo, 24 h | Potency, µM (series often up to 46.1 µM), actives largely listed as activators | hit rate 0.14% among 370,000 | AID 652106; also: nearly all actives have a fitted effect of over 65% in size
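Screening used galactose-induced yeast with toxic alpha-synuclein levels, exposed to compound for 24 hr at 30 deg C. Cell growth, read with BacTiter-Glo luminescence, gave the measured signal.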
Numbers stand for hits; n = inactive; u = inconclusive; x = no result shown; [ ] = another dose, or the depositor's remark. An excerpt weighted towards active compounds, which were near 1.9% of everything screened. Unless noted, calls follow the shape of the dose curve; as a rule, active = well fitted curve in the direction sought with a large enough effect; inconclusive = small, poorly fitted or top-dose-only effect, or another doubt; inactive = no such curve, though single readings can be large; an effect the other way counts as inactive or inconclusive.

SMILES	FUS suppressor	PTHR1 agonist	LDHA block	TDP-43 yeast inh	Abeta yeast res	aSyn rescue
Oc1c(Br)cc(Br)cc1CNc1ccc(F)cc1	n	n	n	n	n	n
Fc1cccc(-c2oncc2-c2nnnn2-c2ccc(Cl)cc2)c1	n	n	n	11µM	n	n
CCOc1ccccc1N(CC)C(=O)c1cc2c(=O)n(CC)c3ccccc3c2s1	31.6µM	n	n	n	n	x
COc1cc(C#Cc2c(-c3cncn3C)n(C)c3ccc(-c4cnc(OC)nc4)cc23)cc(OC)c1	n	n	n	11.2µM	n	n
Cc1cccc(N(C)c2nc3ccc(C)cc3n3nnnc23)c1	n	n	n	n	n	x
C[C@H]1CCC[C@@H](O)CC(=O)c2c(O)cc(O)cc2CC(=O)O1	n	x	x	x	x	x
O=c1oc2c(CN3CCOCC3)c(O)ccc2cc1-c1ccc(Cl)cc1	n	n	n	13µM	n	x
COc1ccc(/C=C/C(=O)NC(=S)NNC(=O)Cc2cccs2)cc1OC	n	n	n	n	n	n
COCCn1c(COc2ccccc2-c2ccccc2)nnc1SCC(=O)c1ccccc1Cl	x	x	n	x	x	x
CCC(C(=O)OCC(=O)Nc1ccc(SC(F)F)cc1)c1ccccc1 (stereo not given)	n	n	n	10µM	u	n
COc1ccc(S(=O)(=O)N(C)CC(=O)N2CCOCC2)cc1C	x	x	n	x	x	x
COC(=O)c1[nH]c(C)c(/C(O)=C2\C(=O)C(=O)N(CCCn3ccnc3)C2c2ccncc2)c1C (stereo not given)	x	x	n	x	x	x
COc1ccc(N2CCN(C(=S)NC(=O)c3cccs3)CC2)c([N+](=O)[O-])c1	n	n	n	22µM	u	n
Cc1cc(C(=O)N/N=C/c2ccc(OCc3ccccc3)cc2)c(C)o1	n	n	n	13µM	u	n
CCCCCCCCN1C(=O)[C@H](CC(=O)NCCCOC)C[C@@]2(C(=O)OCC)CCCC=C12	13µM	n	n	n	n	n
O=C(NCCC1=CCCCC1)NC12CC3CC(CC(C3)C1)C2	n	n	n	15.8µM	n	n
CCCn1nc(C(=O)OCC(=O)N2CCCc3ccccc32)c2ccccc2c1=O	x	x	-31	x	x	x
COc1cccc(Cn2c(=O)n(CC3CCC(C(=O)N4CCCC4)CC3)c(=O)c3sccc32)c1 (stereo not given)	x	x	n	x	x	x
C=CCC[C@H](Cc1ccc(F)cc1)C(=O)OC[C@@H](C)NC(=O)[C@@H](CC=C)CC(=O)N[C@@H](CO)Cc1ccccc1	n	n	n	n	n	n
COc1cccc(CNC(=O)COCc2cc(-c3ccc4c(c3)OCO4)on2)c1	n	n	n	35.5µM	n	x
COc1ccccc1C1CC(c2c(-c3ccccc3)c3cc(Cl)ccc3[nH]c2=O)=NN1S(C)(=O)=O (stereo not given)	u	n	n	n	n	n
COc1ccc(C2=Nc3ccccc3N(C(=O)c3ccc4c(c3)OCO4)C2C(=O)NCc2ccccc2)cc1 (stereo not given)	u	n	n	u	n	n
O=c1oc2ccccc2n1CCn1c2ccccc2c2nc3ccccc3nc21	n	n	n	n	n	n
CCN1CCN(c2oc(-c3cccs3)nc2C#N)CC1	x	x	-31	x	x	x
CC1(C)CS(=O)(=O)N(c2ccc(Cl)c(C(=O)Nc3cccc(C(F)(F)F)c3)c2)C1=O	x	x	n	x	x	x
SMILES	FUS suppressor	PTHR1 agonist	LDHA block	TDP-43 yeast inh	Abeta yeast res	aSyn rescue
Cc1cc(C)c2c(C)c(C(=O)NCC(c3ccco3)N3CCOCC3)oc2c1 (stereo not given)	x	x	n	x	x	x
NC(=O)COc1ccccc1	n	n	n	n	n	n
O=[N+]([O-])/C=C/c1cn(Cc2ccccc2)c2ccccc12	n	n	n	10µM	n	n
CN1CCSc2ccc(C(=O)NCc3cccc(Br)c3)cc21	n	n	n	15.8µM	n	n
Brc1ccccc1-c1nnc(-c2cccnc2)o1	n	n	n	15.8µM	n	n
COc1ccc([C@H]2CC(=O)C=C(c3cc(Cl)ccc3C)C2)cc1	n	n	n	20µM	u	n
CCOc1cc(/C=C2\C(=O)ON=C2c2ccccc2)ccc1OC	n	n	-61	13µM	n	n
N#Cc1nc(-c2ccc([N+](=O)[O-])cc2)oc1NC1CCCCC1	x	x	n	x	x	x
CCCn1c(=O)c2sc(N3CCCC3)nc2n(CC(=O)Nc2cc(C)ccc2OC)c1=O	x	x	n	x	x	x
O=C1CC(Sc2ccc(Cl)cc2)C(=O)N1c1ccc2c(c1)OCCO2 (stereo not given)	n	n	n	11.2µM	n	n
Cc1[nH]c2ccccc2c1C(=O)C(=O)Nc1ccc(Oc2ccccc2)cc1	x	x	n	x	x	x
O=C(CN1CCN(c2ccc(O)cc2)CC1)Nc1cccc(S(=O)(=O)N2CCCC2)c1	x	x	n	x	x	x
O=C(CSc1ccccc1Cl)c1ccco1	n	n	n	15.8µM	n	n
Cc1ccc(N2C(=O)C3C4C=CC(CNC(=S)Nc5ccc(Cl)cc5)(O4)C3C2=O)cc1 (stereo not given)	x	n	n	14.1µM	n	n
O=c1c(Cl)c(Cl)cnn1Cc1nnc(-c2ccccc2Br)o1	n	n	n	13µM	n	n
COc1ccc(C(=O)NC(=S)NNC(=O)Cc2cccs2)cc1	n	n	n	10µM	8.91µM	10µM
COC(=O)N1C(=O)[C@](c2ccc(Cl)cc2)(C(C)C)N1C(=O)OC	n	n	n	35.5µM	n	n
Oc1c(Br)cc(Br)cc1CNc1cnc2ccccc2c1	n	n	n	20µM	n	n
O=C(COc1ccc(F)cc1)Nc1ccc(Cl)c(-c2nc3ccccc3[nH]2)c1	n	n	n	n	n	x
COc1ccc(C(=O)NCCc2sc(-c3ccc(F)cc3)nc2C)cc1OC	n	n	n	n	n	x
Cc1ccc(N2C(=O)c3ccc(N)cc3C2=O)cc1	n	n	n	n	n	n
Cc1cccc(OCCn2c(CN3CCOCC3)nc3scc(-c4cccs4)c3c2=O)c1	x	x	n	x	x	x
O=C(c1cc([N+](=O)[O-])ccc1Cl)N1CCN(c2ccccn2)CC1	n	n	n	n	n	n
Cc1c(C)n(-c2cccc(F)c2)c2ncnc(Cl)c12	x	x	n	x	x	x
Cc1noc(C)c1COc1cccc(C(=O)Nc2ccc(C#N)cc2)c1	n	n	n	14.1µM	n	n
SMILES	FUS suppressor	PTHR1 agonist	LDHA block	TDP-43 yeast inh	Abeta yeast res	aSyn rescue
COc1cc(Nc2nc(SCC(=O)c3ccc(Cl)c(Cl)c3)nc3ccccc23)cc(OC)c1	n	n	n	12.6µM	n	x
NC(=O)COc1ccc(/C=C2\C(=O)ON=C2c2ccccc2)cc1	x	n	-57	22µM	n	16µM
COc1cc2c(cc1OC)/C(=C/c1ccc(Cl)cc1)C(=O)OC2	n	n	n	22.4µM	n	n
NC(=O)c1ccc(CN(C(=O)Cc2cccs2)C2CC2)cc1	x	x	n	x	x	x
CC(C)c1ccc(CN(C(=O)c2cc(=O)c3ccccc3o2)C2CCS(=O)(=O)C2)cc1 (stereo not given)	x	x	n	x	x	x
COc1ccc(N(CC(=O)Nc2cccc(N(C)S(C)(=O)=O)c2)S(=O)(=O)c2ccc(F)cc2)cc1	u	n	n	n	n	n
CCn1c(=O)c2cc(C(=O)N(C)c3ccc(OC)cc3OC)sc2c2ccccc21	2µM	n	n	n	n	n

Compound activity as filed in PubChem.
